Drawing on PubChem BioAssay, this text covers z-score and composite z-score for eight molecules.

Molecules are shown by their SMILES. Activity calls are given as the source filed them. Unless noted, the rule behind the calls is not given here.

Assay [1] is described as follows: compound effects on lung adenocarcinoma cell viability – A549, calcein-AM fluorescence, 48 h, basal, profiling panel (AID 1162). Note: test concentration not given here. The following applies: higher = more signal.
A short description of assay [2]: compound effects on differentiated 3T3-L1 adipocyte viability – cell-based, 3T3-L1 adipocytes, calcein-AM fluorescence, 48 h, basal, profiling panel (AID 1163). Note: test concentration not given here. As to conditions: 3T3-L1 adipocytes viability, higher = more signal.
Assay [3] in a line: compound effects on hepatocellular carcinoma cell viability – HepG2, calcein-AM fluorescence, 48 h, basal, profiling panel (AID 1164). Note: test concentration not given here. As to conditions: higher = more signal.
Assay [4] is described as follows: compound effects on multiple myeloma cell viability – MM1S, calcein-AM fluorescence, 48 h, basal, profiling panel (AID 1165).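 Note: viability of MM1S multiple myeloma cells under basal unstimulated conditions; test concentration not given here.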 The following applies: higher = more signal.
Assay [5] in a line: calcein-AM signal in unstimulated myeloma cells – cell-based, calcein-AM fluorescence, 48 h, PK04 Diversity Set, profiling panel (AID 1166).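 Note: cells grown under basal conditions without added stimulus; test concentration not given here.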 The following applies: RPMI8226 myeloma viability, higher = more signal.
Assay [6] is described as follows: JC-1 mitochondrial signal, unstimulated HepG2 cells – cell-based, JC-1 fluorescence, 24 h, 100 nL compound, profiling panel (AID 1167). Note: test concentration not given here. As to conditions: HepG2 mitochondrial potential, higher = more signal.
Assay [7] is described as follows: JC-1 mitochondrial signal, unstimulated adipocytes – cell-based, JC-1 fluorescence, 3T3-L1 adipocytes, 24 h, 100 nL compound, profiling panel (AID 1168). Note: test concentration not given here. The following applies: JC-1 mitochondrial fluorescence, higher = more signal, called active from +8 up or from −8 down.
Assay [8] can be described thus: JC-1 mitochondrial signal, unstimulated myeloma cells – cell-based, JC-1 fluorescence, RPMI8226, 24 h, 100 nL compound, profiling panel (AID 1169). Note: test concentration not given here. The following applies: JC-1 mitochondrial potential fluorescence, higher = more signal.
A short description of assay [9]: JC-1 mitochondrial signal, unstimulated MM1S myeloma – cell-based, JC-1 fluorescence, 24 h, 100 nL compound, profiling panel (AID 1170). Note: test concentration not given here. As to conditions: MM1S mitochondrial potential, higher = more signal.
A short description of assay [10]: resazurin metabolic signal in A549 cells – cell-based, resazurin fluorescence, 24 h, PK04 Diversity Set, profiling panel (AID 1171). Note: test concentration not given here. As to conditions: A549 viability, higher = more signal, called active from +8 up or from −8 down. On the technique in general: The colour change of resazurin is a common sign of viable cells or microbes.
A short description of assay [11]: resazurin metabolic signal in HepG2 cells – cell-based, resazurin fluorescence, 24 h, PK04 Diversity Set, profiling panel (AID 1172). Note: test concentration not given here. The following applies: HepG2 viability, higher = more signal.
Assay [12] is described as follows: budding yeast growth changes without added modifier – OD600, strain BY4716, 24 h, basal condition, primary screen (AID 1173). As to conditions: S. cerevisiae BY4716 growth, OD600, 24 h; higher = more signal, called active from +8 up or from −8 down.
Assay [13] is described as follows: viability profiling in MM1S myeloma cells – cell-based, resazurin fluorescence, basal, 24 h, PK04 Diversity Set, profiling panel (AID 1174). Note: test concentration not given here. The following applies: higher = more signal, called active from +8 up or from −8 down.
For assay [14], the target named is Dihydroorotate dehydrogenase (quinone), mitochondrial (Plasmodium falciparum (isolate 3D7)) (UniProt Q08210). The assay can be described thus: inhibition of P. falciparum DHODH – biochemical, C-terminal His tag, absorbance 600 nm, primary screen (AID 1175).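 Note: recombinant parasite enzyme with a five histidine tag at its C terminus; test concentration not given here.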 As to conditions: PfDHODH enzyme, DCIP absorbance 600 nm; higher = more signal, called active from +8 up or from −8 down.

Assay [15] is described as follows: inhibition of PAO1 biofilm formation – strain PAO1, LB-PBS medium, absorbance 600 nm, primary screen (AID 1176). Note: test concentration not given here. As to conditions: P. aeruginosa PAO1 growth/biofilm, A600, 12 h; higher = more signal.
Assay [16] is described as follows: growth modulation of vineyard yeast isolate – strain RM11-1a, OD600, basal, 24 h, primary screen (AID 1177).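 Note: cultures grown under basal conditions with no added stressor; test concentration not given here.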 As to conditions: S. cerevisiae RM11-1a growth, OD600, 24 h; higher = more signal, called active from +8 up or from −8 down.
The nature of assay [17]: growth of efflux-deficient E. coli DRC39 – strain DRC39, OD650, 24 h, E. coli filamentation inducers, primary screen (AID 1178).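 Note: growth measured as culture turbidity by optical density at 650 nm; test concentration not given here.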 The following applies: E. coli DRC39 acrAB, higher = more signal, called active from +8 up or from −8 down.
A short description of assay [18]: growth of efflux-deficient E. coli DRC39 – strain DRC39, OD650, 48 h, E. coli filamentation inducers, primary screen (AID 1179).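 Note: screen aims at cell division blockers that make cells filament.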 The following applies: E. coli DRC39 delta-acrAB growth, higher = more signal, called active from +8 up or from −8 down.
The nature of assay [19]: viability profiling in RPMI8226 myeloma cells – cell-based, resazurin fluorescence, basal, 24 h, PK04 Diversity Set, profiling panel (AID 1180).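 Note: RPMI8826 multiple myeloma cell line at 5000 cells per well; test concentration not given here.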 As to conditions: higher = more signal.
In assay [20] the target is E3 ubiquitin-protein ligase XIAP (Homo sapiens) (UniProt P98170). The assay can be described thus: small molecules binding XIAP protein – biophysical, small-molecule microarray, fluorescence 635 nm, primary screen (AID 1181).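 Note: score merges 667 nm emission and signal to noise over triplicate slides.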 The following applies: higher = more signal.
E3 ubiquitin-protein ligase XIAP (Homo sapiens), sequence (P98170 whole entry, looked up): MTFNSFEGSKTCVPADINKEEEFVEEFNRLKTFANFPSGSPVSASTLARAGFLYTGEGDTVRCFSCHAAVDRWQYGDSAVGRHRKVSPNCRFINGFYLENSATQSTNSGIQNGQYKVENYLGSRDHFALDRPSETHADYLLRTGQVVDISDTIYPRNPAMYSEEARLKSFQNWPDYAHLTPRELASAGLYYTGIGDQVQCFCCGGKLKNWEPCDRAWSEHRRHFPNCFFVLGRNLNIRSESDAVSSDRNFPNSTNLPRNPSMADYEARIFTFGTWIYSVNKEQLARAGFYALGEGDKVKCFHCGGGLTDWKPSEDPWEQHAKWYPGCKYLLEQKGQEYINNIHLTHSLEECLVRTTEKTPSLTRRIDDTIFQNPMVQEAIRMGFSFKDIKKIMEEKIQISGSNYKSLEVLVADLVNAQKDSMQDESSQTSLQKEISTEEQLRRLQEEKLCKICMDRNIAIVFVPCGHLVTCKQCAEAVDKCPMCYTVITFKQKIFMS

Dihydroorotate dehydrogenase (quinone), mitochondrial (Plasmodium falciparum (isolate 3D7)), sequence (Q08210 whole entry, looked up): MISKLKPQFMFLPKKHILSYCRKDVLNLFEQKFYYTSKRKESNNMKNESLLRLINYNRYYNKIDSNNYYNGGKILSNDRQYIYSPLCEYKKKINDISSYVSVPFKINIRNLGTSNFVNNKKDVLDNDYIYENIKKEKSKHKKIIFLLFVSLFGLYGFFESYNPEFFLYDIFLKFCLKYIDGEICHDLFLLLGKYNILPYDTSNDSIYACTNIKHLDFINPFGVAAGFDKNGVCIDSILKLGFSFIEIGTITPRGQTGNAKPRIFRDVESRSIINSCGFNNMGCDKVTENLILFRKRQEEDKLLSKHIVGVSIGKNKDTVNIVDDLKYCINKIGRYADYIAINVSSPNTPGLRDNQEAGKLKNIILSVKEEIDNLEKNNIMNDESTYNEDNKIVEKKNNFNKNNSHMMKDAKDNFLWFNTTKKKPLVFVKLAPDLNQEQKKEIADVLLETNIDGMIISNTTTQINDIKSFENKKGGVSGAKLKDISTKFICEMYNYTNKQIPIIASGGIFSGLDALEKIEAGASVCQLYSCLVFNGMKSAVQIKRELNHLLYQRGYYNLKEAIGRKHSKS

On to `CN(C)CCCNC(=O)[C@@]1(C)c2ccccc2C(=O)N(Cc2ccccc2)[C@H]1c1ccc(CO)cc1`, for which the z-score was 0.0156 in [1]; 0.451 in [2]; 0.339 in assay [3]; -0.748 in assay [4]; 0.3 in assay [5]; 0.303 in assay [6]. Moreover, the z-score is 0.457 (inactive) in assay [7]; -0.798 in assay [8]; 0.445 in assay [9]; 0.356 (inactive) in assay [10]; -0.834 in assay [11]; 0.384 (inactive) in assay [12]. In addition, the z-score in assay [13] was 0.367 (inactive); in [15], 0.683 (inactive); in assay [16], 0.861 (inactive); in assay [17], -0.147 (inactive); in assay [18], -0.0983 (inactive); in assay [19] it was 0.009. Also, the composite z-score was -0.106 (inactive) in [14] and 0.0155 in assay [20].
For `COc1ccc(CCN2C(=O)[C@@]3(Cc4ccccc42)c2ccccc2C(=O)N(Cc2ccccc2OC)[C@H]3c2ccc(CO)cc2)cc1`, the z-score was -0.391 in assay [1]; 0.677 in assay [2]; -0.264 in assay [3]; -1.98 in assay [4]; -0.996 in assay [5]; 0.0826 in [6]. In addition, the z-score is 0.16 (inactive) in assay [7]; 0.718 in assay [8]; 0.464 in assay [9]; 0.271 (inactive) in [10]; -0.736 in assay [11]; -0.158 (inactive) in assay [12]. Further, the z-score in assay [13] was 0.289 (inactive); in assay [15], -0.0065 (inactive); in assay [16], -1.16 (inactive); in assay [17] it was 0.981 (inactive); in assay [18] it was 0.339 (inactive); in assay [19], 1.01. Moreover, the composite z-score in assay [14] is -4.65 (inactive); in assay [20], -0.194.
With `C=CCC(OC(C)=O)[C@@H]1[C@@H](N(Cc2ccc(-c3cccc(C(F)(F)F)c3)o2)C(=O)c2ccc(-c3ccccc3)cc2)c2cc(OCCCO)ccc2N1C(=O)c1ccc2ccccc2n1` (stereo not given in full), the z-score is -0.157 in [1]; 0.585 in [2]; -0.474 in assay [3]; 0.0887 in assay [4]; 0.458 in assay [5]; 2.07 in [6]. Besides, the z-score in [7] is -0.572 (inactive); in assay [8], 0.378; in assay [9], -0.0621; in [10] it was 0.264 (inactive); in assay [11], -0.0845; in [12] it was 1.59 (inactive). In addition, the z-score in assay [13] is 0.328 (inactive); in [15], 0.857 (inactive); in assay [16], 0.859 (inactive); in assay [17], -0.347 (inactive); in assay [18], -0.302 (inactive); in assay [19] it was -0.556. Besides, the composite z-score in assay [14] is -0.32 (inactive); in assay [20] it was -0.152.
Turning to `COC(=O)C(CC#Cc1ccc2c(c1)[C@]1(C(=O)N2)[C@H](c2ccccc2OCCO)N2[C@H](c3ccccc3)[C@H](c3ccccc3)OC(=O)[C@H]2[C@@H]1C(=O)NC[C@H](O)c1ccccc1)C(=O)OC`, the z-score was 1.24 in assay [1]; -0.625 in assay [2]; 0.876 in assay [3]; -3.38 in assay [4]; -4.55 in assay [5]; -1.12 in [6]. In addition, the z-score in assay [7] was 1.01 (inactive); in assay [8] it was -1.11; in assay [9] it was -2.27; in assay [10], 0.107 (inactive); in assay [11], -0.248; in [12], 1.61 (inactive). In addition, the z-score was -6.75 (inactive) in [13]; 2.09 (inactive) in assay [15]; 2.22 (inactive) in assay [16]; 0.405 (inactive) in [17]; 0.615 (inactive) in assay [18]; -6.97 in assay [19]. The composite z-score in assay [14] is -4.58 (inactive); in assay [20] it was 0.279.
Consider `COc1ccc(CCNC(=O)[C@@]2(Sc3ccc(C)cc3)CC(=O)N(C3Cc4ccccc4C3)[C@@H]2c2ccc(CO)cc2)cc1`, for which the z-score in assay [1] was -0.342; in [2], 0.67; in assay [3] it was -1.16; in assay [4], -0.729; in assay [5], -1.35; in [6], -0.114. For the same molecule, the z-score is -0.775 (inactive) in [7]; -0.608 in assay [8]; -0.885 in assay [9]; 0.358 (inactive) in assay [10]; 0.115 in assay [11]; 0.293 (inactive) in assay [12]. Besides, the z-score in assay [13] is -1.13 (inactive); in assay [15], 0.31 (inactive); in assay [16] it was -0.255 (inactive); in assay [17], 0.514 (inactive); in [18], 0.005 (inactive); in assay [19], 0.136. Also, the composite z-score was -0.396 (inactive) in assay [14] and 2.04 in [20].
`CCOC(=O)C1=C[C@@H](c2ccccc2)N(S(=O)(=O)c2ccc(C)cc2)[C@H]1c1ccccc1Cl`: the z-score is -0.968 in assay [1]; -0.426 in assay [2]; 0.0009 in assay [3]; -0.938 in [4]; -0.435 in assay [5]; 2.6 in assay [6]. In addition, the z-score was 0.422 (inactive) in [7]; 1.01 in assay [8]; 0.38 in [9]; 1.09 (inactive) in assay [10]; -0.695 in assay [11]; 2.1 (inactive) in assay [12]. In addition, the z-score in assay [13] is -0.898 (inactive); in assay [15] it was 0.244 (inactive); in assay [16], 2.01 (inactive); in [17], -0.581 (inactive); in assay [18] it was -0.591 (inactive); in [19], -1.88. The results for the composite z-score in [14] and in assay [20] were 0.268 (inactive) and -0.136, respectively.
Consider `O=C(CS)NCCCCCNC(=O)[C@@H]1C[C@@H]2C(=O)N3CCC[C@H]3C(=O)N2[C@@H]1c1cccc(OCCO)c1`, for which the z-score in assay [1] is -0.174; in [2], 0.195; in [3], 0.451; in [4] it was -0.304; in assay [5] it was -0.799; in assay [6], 0.266. Moreover, the z-score in assay [7] was 0.0369 (inactive); in assay [8], -0.00798; in assay [9] it was 0.305; in [10] it was -0.61 (inactive); in assay [11], -0.514; in assay [12] it was 0.196 (inactive). Further, the z-score in [13] is -0.374 (inactive); in assay [15] it was 0.711 (inactive); in assay [16] it was 0.119 (inactive); in assay [17] it was -0.277 (inactive); in assay [18], -0.141 (inactive); in assay [19], -0.664. The composite z-score is -1.8 (inactive) in [14] and 0.122 in assay [20].
Take `COC(=O)[C@@]1(Cc2ccccc2)[C@H]2c3cc(C(=O)N(C)C)n(CCc4ccc(O)c(OC)c4)c3C[C@H]2CN1C(=O)c1ccccc1`: the z-score in [1] was 0.0634; in [2] it was -0.121; in assay [3], 0.343; in assay [4], -1.32; in assay [5], -0.0242; in assay [6], -0.533. Besides, the z-score in [7] was -0.9 (inactive); in [8] it was -0.665; in assay [9] it was -0.241; in assay [10] it was 0.641 (inactive); in [11], 0.0393; in assay [12], 0.483 (inactive). Further, the z-score in [13] is -0.207 (inactive); in [15], 0.454 (inactive); in assay [16] it was 0.194 (inactive); in assay [17], -0.514 (inactive); in [18] it was -0.253 (inactive); in assay [19], 0.0379. The composite z-score in assay [14] is -0.487 (inactive); in [20], -0.0373.
